Source: PubChem (several laboratories)
Hits are enriched below; roughly 2.9% of the tested compounds scored in any of these assays.
Mcl1 Bid PPI: Mcl-1/Bid binding inhibitors, primary screen, biochemical, TR-FRET, 1536-well; inhibition, % at 21.7 µM; AID 1021, 2008; Induced myeloid leukemia cell differentiation protein Mcl-1 (Homo sapiens), Q07820; 0.97% of 220,000 active; TR-FRET Mcl-1/Bid-Dy647 peptide binding;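 active = compounds that cut the binding signal by more than half at the single screening dose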;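 also: His-tagged Mcl-1 with europium anti-His antibody binding Bid BH3 peptide; 0% = Mcl-1 plus peptide wells and 100% = peptide-only wells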
Target sequence (Q07820 whole entry, looked up): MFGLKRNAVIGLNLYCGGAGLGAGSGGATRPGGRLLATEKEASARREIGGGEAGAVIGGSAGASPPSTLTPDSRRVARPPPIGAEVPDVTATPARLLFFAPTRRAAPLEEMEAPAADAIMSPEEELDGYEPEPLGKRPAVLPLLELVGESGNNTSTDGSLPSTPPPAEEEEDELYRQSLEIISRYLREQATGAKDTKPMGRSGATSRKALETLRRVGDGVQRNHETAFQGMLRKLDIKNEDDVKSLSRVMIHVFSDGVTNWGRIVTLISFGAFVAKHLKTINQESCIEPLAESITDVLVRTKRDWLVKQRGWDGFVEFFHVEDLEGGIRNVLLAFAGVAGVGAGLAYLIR
Pf gametocyte: late stage P. falciparum gametocyte viability inhibitors, primary screen, ATP luminescence, HTS | inhibition, % at 10.9 µM | P. falciparum stage V gametocytes, 24 h | 0.065% of 150,000 active | AID 743093, 2013;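 active = inhibition above the mean plus 3 SD of compounds within the control limits, set per campaign, cut at about 38% in these data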;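 also: 0% = DMSO wells and 100% = medium only without gametocytes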
Mcl1-Noxa inh: Mcl-1/Noxa binding inhibitors, primary screen, biochemical, TR-FRET, 1536-well | 1.5% of 220,000 active | inhibition, % at 21.7 µM | TR-FRET Mcl-1/Noxa peptide binding, 2 h | AID 1022, 2008;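 active = compounds that cut the protein-peptide binding signal by more than 50% relative to plate controls in a single-dose test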;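 also: His-tagged Mcl-1 with rhodamine Noxa BH3 peptide and terbium anti-His antibody; 0% = Mcl-1 plus Noxa peptide wells and 100% = peptide-only wells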
14-3-3 Bad PPI: inhibitors of 14-3-3 zeta/Bad binding, primary screen, biochemical, TR-FRET, bovine 14-3-3 zeta | 14-3-3 protein zeta/delta (Bos taurus), P63103 | TR-FRET 14-3-3zeta/Dy647-pBad peptide displacement, 1 h | inhibition, % at 21.7 µM | 0.71% of 220,000 active;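 active = inhibition above about 70%, limit read from the data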;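 also: 0% = full 14-3-3 plus peptide FRET controls and 100% = background without 14-3-3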
Target sequence (P63103 whole entry, looked up): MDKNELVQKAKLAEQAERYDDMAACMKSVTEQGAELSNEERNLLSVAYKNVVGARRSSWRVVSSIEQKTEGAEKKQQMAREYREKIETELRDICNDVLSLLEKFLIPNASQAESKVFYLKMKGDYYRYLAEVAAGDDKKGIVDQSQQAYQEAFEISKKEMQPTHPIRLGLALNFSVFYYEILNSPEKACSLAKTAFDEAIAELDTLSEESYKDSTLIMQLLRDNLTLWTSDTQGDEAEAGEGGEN
Bim-Mcl-1: inhibitors of Bim peptide binding to Mcl-1, primary screen, biochemical, bead-based flow cytometry, multiplex; Induced myeloid leukemia cell differentiation protein Mcl-1 (Homo sapiens), Q07820; Bim peptide-Mcl-1 binding; inhibition, % at 10 µM; 0.1% of 190,000 active; in the data active = inhibition above about 40%;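 also: 0% = no compound tracer wells and 100% = peptide blocker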
Hck-Nef inh: inhibitors of Nef-activated human Hck kinase, primary screen, biochemical, Z-Lyte FRET, 384-well, Hck-YEEI. inhibition, % at 20 µM. 0.68% of 220,000 active. AID 463187, 2010. Recombinant Hck-YEEI plus Nef, Z-Lyte FRET kinase assay;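 active = Hck-Nef kinase inhibition above about 50%, limit read from the data; inactive = inhibition below that limit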;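 also: 0% = DMSO with Hck plus Nef and 100% = Hck alone without Nef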
Hck-Nef confirm: retest of Hck:Nef kinase inhibitor hits, confirmation, biochemical, Z-Lyte FRET, 384-well, p-Tyr peptide counterscreen. Recombinant Hck-YEEI:Nef, Z-Lyte FRET kinase assay. shares compounds with Hck-Nef inh. calls only at 10 µM. 28% of 1,300 active. AID 463188, 2010;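 active = average inhibition of at least 50%, with Z-scores no higher than 3 in both the phospho-tyrosine peptide and fluorescence counterscreens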
Starred values were filed as active, the others as inactive; i = inactive; x = no result given; + = active, no number.

SMILES | Mcl1 Bid PPI | Pf gametocyte | Mcl1-Noxa inh | 14-3-3 Bad PPI | Bim-Mcl-1 | Hck-Nef inh | Hck-Nef confirm
NC(=Nc1ccc(N)cc1)C(N)=Nc1ccc(N)cc1 | -41.1 | x | -15.5 | -3.4 | x | 16.4 | x
O=C(Nc1ccccc1)Nc1snnc1C(=O)Nc1cccc(O)c1 | 14.4 | 32.7 | 42.4 | 10.7 | -2.0 | 60.3* | +
c1ccc(-c2oc3ncnc(NCCCN4CCOCC4)c3c2-c2ccccc2)cc1 | -6.1 | -7.8 | 31.3 | -1.5 | 0.0 | 60.5* | +
Cc1cc(C)c(S(=O)(=O)ON2C(=O)c3ccccc3C2=O)cc1C | -16.9 | x | 72.3* | 3.0 | 2.0 | -1.5 | x
COc1ccc(-c2nn(-c3ccccc3)cc2C(=O)Nc2nccs2)cc1 | 0.5 | -8.1 | 5.9 | 0.0 | -5.0 | 0.7 | x
Oc1[nH]c2ccccc2c1N=Nc1ncnc2c1oc1ccccc12 | 10.2 | -25.2 | 65.2* | 45.6 | x | 56.2* | i
Cc1cc(OCC(=O)Nc2cccc(S(=O)(=O)NC3=NCCCCC3)c2)ccc1Cl | 2.2 | x | -1.8 | -14.6 | 0.0 | 0.4 | x
CCOC(=O)c1ccc2[nH]c(C)c(CCC(C)=O)c(=O)c2c1 | 1.3 | x | 12.3 | 4.7 | 0.0 | 1.0 | x
CC(=O)c1ccc(NC(=O)Nc2ccc3c(c2)N(C)C(=O)CS3)cc1 | -19.2 | 18.5 | 61.4* | 2.7 | -2.0 | 0.4 | x
Cc1ccc(-c2nc3ccccc3s2)cc1NC(=O)c1cc(-n2cnnc2)ccc1Cl | 46.8 | x | 9.3 | 47.8 | -1.0 | 91.3* | i
Cc1ccc(-c2nn(-c3ccccc3)cc2/C=C2\SC(=S)N(CC(=O)O)C2=O)cc1 | 35.5 | 4.7 | 88.1* | 10.6 | x | 57.8* | i
CCOC(=O)N1CCC(NC(=O)c2ccc3snnc3c2)CC1 | -16.1 | x | -11.9 | 1.7 | 2.0 | -1.2 | x
NC(=O)c1cc(Br)cc2c3c([nH]c12)CCCC3 | -27.5 | x | 11.8 | -9.3 | -6.0 | 57.8* | +
COc1ccc(-c2oc3ncnc(NCCN4CCOCC4)c3c2-c2ccc(OC)cc2)cc1 | x | x | x | x | 3.0 | 66.4* | +
Cc1cccc(NC(=O)CSc2nc(N)cc(N)n2)c1 | -4.7 | x | 25.9 | -8.4 | 7.0 | 1.3 | x
Cc1ccc(S(=O)(=O)Nc2cccc(-c3cn4ccsc4n3)c2)cc1 | -8.8 | x | 3.6 | -4.7 | -3.0 | 4.9 | x
COc1ccc(-c2csc(/C(C#N)=C\c3ccc(O)c([N+](=O)[O-])c3)n2)cc1OC | 69.6* | 14.3 | 102.5* | 12.1 | x | 14.7 | x
Cc1[nH]c2ccccc2c1/C=N/n1cnnc1 | -28.6 | 15.1 | -8.3 | -8.1 | 2.0 | 5.3 | x
NC(=O)CN1C(=O)/C(=c2\sc3nc(=O)c(Cc4ccccc4)nn3c2=O)c2ccccc21 | 10.7 | 13.2 | 28.5 | 17.5 | x | 14.1 | x
CCN1CCN(CCNC(=O)c2ccc(/C=C3\Sc4ccccc4N(Cc4ccccc4F)C3=O)cc2)CC1 | -9.1 | -8.7 | 18.4 | 58.5 | -2.0 | 11.7 | x
Cc1nn(-c2ccccc2)c(C)c1/C=N/n1c(-c2ccc(Cl)cc2)n[nH]c1=S | 22.5 | -12.2 | 52.7* | 38.6 | -6.0 | 5.0 | x
Cc1cc(C)c(-n2[nH]nnc2=S)c(C)c1 | -4.2 | 12.5 | 16.2 | -1.2 | x | 0.7 | x
Cc1cccc(/C=C/c2nc3ccccc3c(=O)[nH]2)c1 | -9.7 | -9.6 | 1.8 | -3.2 | -2.0 | 26.5 | x
Cc1nn(C)cc1/C=N/NC(=S)Nc1ccccc1 | -56.5 | 7.8 | 10.9 | -11.9 | -7.0 | -0.7 | x
CCOc1ccccc1N/C(=C(/C(Cl)=C(Cl)Cl)[N+](=O)[O-])n1cncn1 | 60.7* | x | 42.4 | 73.8* | -3.0 | -0.1 | x
SMILES | Mcl1 Bid PPI | Pf gametocyte | Mcl1-Noxa inh | 14-3-3 Bad PPI | Bim-Mcl-1 | Hck-Nef inh | Hck-Nef confirm
O=c1c2ccccc2nc2c3ccccc3c(NCCO)nn12 | 6.7 | x | 14.2 | 5.2 | 16.0 | 13.8 | x
Cc1cc(=O)oc2cc(OCc3ccc(C(=O)N4CCN(c5ccc([N+](=O)[O-])cc5)CC4)cc3)ccc12 | -5.1 | -10.0 | 0.5 | -7.7 | 0.0 | 21.0 | x
CCOC(=O)C#CC(CCc1ccccc1)OS(N)(=O)=O (centres undefined) | x | 22.5 | x | x | x | x | x
C=CCn1c(C)cc(C(=O)CSc2nc3ccccc3c(=O)[nH]2)c1C | -67.5 | x | -1.2 | -22.6 | 0.0 | -0.6 | x
O=C(NCC1CCCO1)c1ccc(Oc2ccc([N+](=O)[O-])cc2)cc1 (centres undefined) | -8.6 | -8.4 | -19.8 | 8.6 | 0.0 | 3.5 | x
CCOP(=O)(O)c1ccccc1OCCOCCOc1ccccc1P(=O)(O)OCC | 29.5 | x | 53.5* | 30.6 | -1.0 | 94.4* | i
CC(C)N1C(=O)/C(=C\c2nc3ccccc3c(=O)[nH]2)c2ccccc21 | 69.9* | 3.3 | 55.4* | 49.6 | -1.0 | 4.3 | x
COC(=O)c1cccc(NC(=S)Nc2cc(Cl)ccc2OC)c1 | -34.1 | -10.5 | 6.2 | -10.5 | 0.0 | 0.8 | x
CCCN1C(=O)c2ccc(C(=O)NC3=NCCS3)cc2C1=O | -15.1 | x | -13.2 | 1.5 | -4.0 | 6.2 | x
COc1ccc(Br)cc1/C=c1\sc2nc(-c3ccco3)nn2c1=O | x | 23.0 | x | x | x | x | x
Cc1ccc(-c2nc(N)s[n+]2-c2ccccc2)cc1 | -46.7 | 19.5 | 19.0 | 31.8 | -11.0 | 101.0* | +
COc1cc(/C=C/c2sc3ccccc3[n+]2CCCS(=O)(=O)[O-])ccc1O | -69.4 | 11.3 | -54.8 | -26.7 | -1.0 | 65.3* | i
O=C(Nc1ccc(Br)cc1Cl)c1cnccn1 | -3.1 | x | 1.2 | -0.9 | -1.0 | -2.1 | x
CC1=NN(c2nc(-c3ccc(C)cc3)cs2)C(=O)C1N=Nc1cccc(C)c1 (centres undefined) | -59.3 | 15.3 | -11.0 | -1.5 | -4.0 | 1.7 | x
COc1cc(/C=C(/C#N)c2nc3ccccc3[nH]2)ccc1OCc1ccc(C(=O)O)o1 | -22.2 | x | 17.0 | 16.0 | 11.0 | 56.3* | +
Cc1ccc(/C=N/Nc2ncnc3nc[nH]c23)cc1 | -8.8 | 5.6 | 16.8 | 3.1 | x | 93.3* | +
CC(=O)N1c2ccccc2Nc2ccccc21 | -9.1 | -4.2 | -0.7 | -2.6 | -3.0 | 8.4 | x
Oc1ccc(/C=N/Nc2ncnc3nc[nH]c23)cc1 | -26.3 | -8.7 | 28.0 | 4.5 | x | 94.9* | +
